ChEMBL document CHEMBL1201862, “PubChem BioAssay data set” (2004)
Where “and” joins values, the source holds several entries; their conditions need not be identical. Equal entries are not always repeated.

Experiment: A High Throughput Confirmatory Assay used to Identify Novel Compounds that Inhibit Mycobacterium Tuberculosis in the absence of Glycerol using Purified and Synthesized Compounds (7).
Format: functional

Structure (SMILES)	IC90
CC1CCN(C(=O)c2ccc(CNc3c(N4CCCC4)c(=O)c3=O)cc2)CC1	> 100 µM (active)
CC(=O)c1ccc(NC(=O)c2ccc(CNc3c(N4CCOCC4)c(=O)c3=O)cc2)cc1	> 100 µM (active)
O=C(c1ccc(CNc2c(N3CCCC3)c(=O)c2=O)cc1)N1CC=C(c2ccccc2)CC1	> 68.8 µM (active) and > 79.4 µM (active)
CC1CCCN(C(=O)C2CCC(CNc3c(N4CCCCC4)c(=O)c3=O)CC2)C1 (stereo not drawn)	> 100 µM (active)
CC1CCCN(C(=O)c2ccc(CNc3c(N4CCCCC4)c(=O)c3=O)cc2)C1 (stereo not drawn)	> 100 µM (active)
O=C(NCCc1ccc(Cl)cc1)C1CCC(CNc2c(N3CCCCC3)c(=O)c2=O)CC1 (stereo not drawn)	> 100 µM (active)
O=C(NCCc1ccc(Cl)cc1)c1ccc(CNc2c(N3CCOCC3)c(=O)c2=O)cc1	> 100 µM (active)
CC1CC(C)CN(C(=O)c2ccc(CNc3c(N4CCCC4)c(=O)c3=O)cc2)C1 (stereo not drawn)	> 100 µM (active)
O=C(c1ccc(CNc2c(N3CCCC3)c(=O)c2=O)cc1)N1CCc2ccccc2C1	> 100 µM (active)
O=C(C1CCC(CNc2c(N3CCCCC3)c(=O)c2=O)CC1)N1CCCCC1 (stereo not drawn)	> 100 µM (active)
CC(C)OC(=O)CSc1ncnc2c1cnn2-c1ccccc1	> 100 µM (active)
COc1ccc(N2CCN(C(=O)c3ccc(CNc4c(N5CCOCC5)c(=O)c4=O)cc3)CC2)cc1	> 100 µM (active)
CC1CC(C)CN(C(=O)C2CCC(CNc3c(N4CCCCC4)c(=O)c3=O)CC2)C1 (stereo not drawn)	> 75 µM (active) and > 100 µM (active)
